LmPK inh: blocks Leishmania mexicana pyruvate kinase activity; Q27686; purified LmPK, Kinase-Glo ATP luminescence, 1 h; Potency, µM (titrated, usually from 57.5 µM), for inactives: at the highest dose activity change, negative = inhibition, usual class: inhibitors; 290,000 compounds, 0.37% hits; AID 1721; note: potency is the fitted concentration of half-maximal effect; % is set by controls: 0 for no effect and ±100 for the full control effect
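Kinase-Glo luminescence read after 1 h RT reaction of 0.1 nM LmPK with 0.5 mM PEP and 0.1 mM ADP. Activity scaled between uninhibited and enzyme-free controls.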
Shiga toxin inh: blocks Shiga toxin action in Vero cells. Vero cells, Shiga toxin protein synthesis inhibition reporter. inhibition, % at 38.7 µM. 290,000 compounds, 9.2% hits. AID 2315; in the data active = inhibition mostly above about 28%, no sharp cut-off; inactive = mostly below about 43%; note: 0% is about no effect
TbPYK inhibitor: inhibitors of Trypanosoma brucei pyruvate kinase; Potency, µM (titrated, usually from 76.8 µM), for the others: at the highest dose activity, negative = inhibition, hits mostly inhibitors; Q57TT1; 410,000 compounds, 0.12% hits; AID 624173; TbPYK enzyme, Kinase-Glo Plus ATP luminescence, 45 min; note: potency is the fitted concentration of half-maximal effect; % is set by controls: 0 for no effect and ±100 for the full control effect; nearly all actives have a fitted effect of over 50% in size
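Luminescent Kinase-Glo Plus end-point after 45 min room-temperature reaction of T. brucei pyruvate kinase started with 130 uM ADP (final). Buffer TEA 50 mM pH 7.2 with KCl, MgCl2, BSA, Tween-20; titration-based qHTS with fitted concentration-effect curves.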
Cycloheximide cs: counter-screen for Shiga toxin inhibitors: cycloheximide protein synthesis inhibition | max response, % | cell reporter, cycloheximide protein synthesis inhibition counterscreen | AID 2314 | 300,000 compounds, 12% hits; in the data active = max response mostly above about 13%, no sharp cut-off; inactive = mostly below about 14%; note: read at 38.3 µM for the half of the compounds with a filed dose; 0% is about no effect
Giardia FBPA inh: inhibitors of Giardia lamblia fructose-1,6-bisphosphate aldolase | A8B2U2 | purified Giardia FBPA | Potency, µM (top dose mostly 59.6 µM), without a hit: top-dose activity, negative = inhibition, most hits filed as inhibitors | 290,000 compounds, 0.71% hits | AID 2451; note: potency is the fitted concentration of half-maximal effect; % is set by controls: 0 for no effect and ±100 for the full control effect; nearly all actives have a fitted effect of over 55% in size
Target sequence (A8B2U2 whole entry, looked up): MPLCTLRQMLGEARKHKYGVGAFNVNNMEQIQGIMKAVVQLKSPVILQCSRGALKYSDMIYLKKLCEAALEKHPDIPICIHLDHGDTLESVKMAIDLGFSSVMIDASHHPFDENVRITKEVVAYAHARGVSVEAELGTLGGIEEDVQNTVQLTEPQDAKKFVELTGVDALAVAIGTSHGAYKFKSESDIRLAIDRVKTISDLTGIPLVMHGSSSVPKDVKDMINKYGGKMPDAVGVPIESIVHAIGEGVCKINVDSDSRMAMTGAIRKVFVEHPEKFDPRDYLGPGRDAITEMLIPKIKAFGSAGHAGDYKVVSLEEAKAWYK
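Giardia FBPA (40 nM reagent) was preincubated 10 min at RT with compound (up to 57.5 uM final), then substrate plus GAPDH/TPI/NAD/arsenate coupling system with diaphorase/resazurin was added; resorufin fluorescence (525/598 nm) was read after 20 min.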
RE007 growth inh: less growth of the S. pombe RE007 Vpr strain; AID 651644; S. pombe RE007 Vpr strain, BacTiter-Glo ATP luminescence, 24 h; 360,000 compounds, 0.21% hits; Potency, µM (highest dose often 92.2 µM), without a hit: at the top dose activity change, negative = less growth, actives largely listed as inhibitors; active = well fitted falling curve with a large enough effect; inconclusive = small, poorly fitted or top-dose-only effect; inactive = no such curve, though single readings can be large or run the other way; note: potency is the fitted concentration of half-maximal effect; % is set by controls: 0 for no effect and ±100 for the full control effect; nearly all actives have a fitted effect of over 50% in size
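Fission yeast RE007 carrying one integrated HIV-1 vpr copy, seeded at OD 0.01 in PMG+AL medium with 23 nL pinned compound. Grown 24 h at 30 degrees; viability read by BacTiter-Glo luminescence after 5 min.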
Starred values were filed as active, the others as inactive; ? = inconclusive; . = no result shown; [ ] = remark or other dose. Only a selection was taken, and hits are over-represented in it overall. Unless noted, calls come from the whole dose curve; as a rule, active = well fitted curve in the direction sought with a large enough effect; inconclusive = small, poorly fitted or top-dose-only effect, or another doubt; inactive = no such curve, though single readings can be large; an effect the other way counts as inactive or inconclusive.

SMILES	LmPK inh	Shiga toxin inh	TbPYK inhibitor	Cycloheximide cs	Giardia FBPA inh	RE007 growth inh
COc1ccc2oc(-c3ccccc3)c(C(N)=O)c2c1	0.7%	33.8	-20.0%	27.6*	-0.1%	-21.1%
COCCN=c1scc(-c2ccccc2)n1/N=C/c1c[nH]c2ccccc12	7.8%	29.5	2.1%	16.7*	-8.5%	-14.8%
O=C(NCCc1ccccc1F)C1CCCN1S(=O)(=O)c1ccc2ccccc2c1 (configuration not stated)	0.8%	34.4	0.3%	21.0*	-1.5%	-9.5%
Nc1nnc(-c2cc3c(ccc4ccccc43)oc2=O)s1	4.8%	22.5	.	5.5	-3.1%	.
O=C(NCCc1csc(-c2cccnc2)n1)c1cccc(Cl)c1	-6.0%	41.3	9.5%	10.2	6.1%	-2.4%
CC1Cc2ccccc2N1C(=O)c1nn(C)cc1Br (configuration not stated)	0.6%	-1.5	-6.6%	9.3*	-1.8%	-11.6%
COc1ccc(-c2cc(CCCC(=O)NCCc3ccccc3)no2)cc1	-0.3%	66.7*	-2.4%	63.7*	0.8%	4.2%
CCOc1cc(-c2nc(-c3ccc(-c4ccc(C)cc4)nc3OC)no2)cc(OCC)c1OCC	.	.	1.0%	.	.	.
O=C(O)CCC(=O)N1N=C(c2ccccc2)CC1c1ccc2nccnc2c1 (configuration not stated)	-2.8%	-6.9	-15.0%	6.8	2.0%	.
COc1cccc(NC(=O)Nc2ccccc2Br)c1	?	73.7*	-0.4%	53.0*	12.6%	2.3%
CS(=O)(=O)N1CCC2(CCN(C(=O)Nc3cccc(F)c3)CC2)CC1	.	.	-8.6%	.	3.9%	.
Cc1ccc(NC(=O)c2nc[nH]c2C(=O)NCCCNC(=O)c2[nH]cnc2C(=O)Nc2ccc(C)cc2)cc1	.	.	-3.6%	.	.	-3.3%
O=Cc1c(-c2ccc(Cl)cc2)oc2ccc(O)cc12	.	.	-8.6%	.	.	-4.8%
CC(=O)N1N=C(c2cccc(NS(C)(=O)=O)c2)CC1c1ccc2c(c1)OCO2 (configuration not stated)	-5.7%	42.4	-11.2%	12.6*	-1.8%	8.2%
Oc1ccc(Cl)cc1-c1cc(-c2cccc(Br)c2)n[nH]1	1.8%	79.1*	-5.0%	42.3*	5.3%	-13.8%
O=C(N/N=C/c1c(O)n(CCC2=CCCCC2)c(=O)[nH]c1=O)c1ccccc1	2.4%	20.6	-10.1%	26.8*	-3.6%	7.2%
O=C(CSc1ccc2c(c1)OCCO2)Nc1ccc(Br)cc1	2.8%	-31.6	-6.7%	-1.1	-3.9%	?
C/C(=N\OC(=O)c1ccc(Cl)cc1)c1nccs1	-27.4%	25.3	.	-2.9	2.1%	-13.2%[3.69 µM]
CCOc1cc(CNc2ccccc2SC)ccc1O	-8.0%	-9.0	.	22.7	?	.
Nc1c(C(=O)N2CCCCC2)sc2nc3c(cc12)CCCC3	1.5%	108.5*	-21.7%	49.8*	-6.7%	0.5%
CCCOc1ccc(N2C(=O)CC(N(O)c3ccccc3)C2=O)cc1 (configuration not stated)	-2.6%	113.0*	0.7%	19.7	1.6%	-0.3%
C/C(CC(=O)Nc1ccc(Cl)cc1C(F)(F)F)=N\NC(=O)c1ccccn1	1.8%	75.8*	-0.9%	40.8*	14.9%	10.7%
COc1cccc(-c2nc3c(C#N)c[nH]n3c2NC2CCCC2)c1OC	.	.	2.8%	.	.	.
O=C(NC1CCCCC1)N1CCc2ccccc21	-12.5%	46.9*	7.1%	27.9*	-2.1%	-7.6%
CNC(=S)N/N=C/c1cccc(OCc2ccccc2F)c1	-10.9%	51.5*	-2.1%	26.7*	-12.3%	-24.4%
SMILES	LmPK inh	Shiga toxin inh	TbPYK inhibitor	Cycloheximide cs	Giardia FBPA inh	RE007 growth inh
O=C(CSCSCC(=O)Nc1ccc2c(c1)OCO2)Nc1ccc2c(c1)OCO2	7.3%	25.5	3.3%	6.4	-4.6%	-10.8%
Cc1ccc(C(=O)Nc2ccccc2C(=O)OCc2cc(=O)n3nc(C4CC4)sc3n2)cc1	.	.	3.7%	.	.	.
Cc1cc(N(C)C)cc(C)c1N=Nc1cc[n+]([O-])cc1	.	.	-10.1%	.	.	-10.6%
CS(=O)(=O)Nc1cccc(C2=NN(S(C)(=O)=O)C(c3ccccc3)C2)c1 (configuration not stated)	12.1%[11.5 µM]	27.2	-3.4%	9.5	0.9%	9.7%
O=C(NCc1cccc(F)c1)C1CCN(c2nc3ccccc3nc2C(F)(F)F)CC1	.	.	-5.4%	.	.	.
O=C(CSc1nnnn1-c1ccc2c(c1)OCCO2)N1CCc2ccccc21	-1.9%	-10.5	1.0%	-6.8	-2.0%	5.1%
CC(C)c1ccc(-c2noc(C3CCCN(C(=O)c4ccc(F)cc4F)C3)n2)cc1 (configuration not stated)	-7.4%	37.6*	-6.3%	54.7*	-0.3%	9.9%
Cc1cccc(N=N/C(=C\O)C(=O)c2ccc(Br)cc2)c1	-4.9%	55.1	-2.0%	13.1	-0.5%	?
O=c1c2cc3c(=O)n(-c4ccccc4O)c(=O)c3cc2c(=O)n1-c1ccccc1O	-5.3%	105.7*	-4.2%	27.0*	-8.7%	-24.9%
CCOc1ccc(NC(=O)c2oc3ccccc3c2NC(=O)c2ccc(OC)cc2OC)cc1	.	.	-0.9%	.	.	.
CN(C)S(=O)(=O)c1cccc(COC(=O)c2ccc(Cl)cc2O)c1	0.9%	105.8*	-4.2%	44.5*	1.0%	5.5%
Cc1cc(OCC(=O)N(C)Cc2ccccc2)ccc1Br	-4.2%	56.4*	5.4%	34.5*	4.2%	-6.3%
CCOC(=O)CC1COCCN1C(=O)CCc1nnc(-c2ccsc2)o1 (configuration not stated)	-1.4%	34.0	-0.2%	33.0*	0.1%	-1.7%
C/C(=N\Nc1nc2ccccc2[nH]1)c1ccc2c(c1)OCCO2	3.8%	52.7*	1.2%	35.7*	-6.7%	7.9%
Cc1ccc(S(=O)(=O)N(CC(=O)Nc2c(C)cccc2C)c2cccc(Cl)c2)cc1	.	.	-7.9%	.	.	.
CCOc1ccc(-c2cc(C(=O)NN)[nH]n2)cc1	-3.0%	43.5*	-7.7%	43.4*	3.9%	20.4%
O=C(CN1C(=O)C2(SCC(=O)N2c2ccc(F)c(F)c2)c2ccccc21)NCCc1ccccc1 (configuration not stated)	.	.	-3.4%	.	.	.
